Screening data as filed in PubChem.
JMJD2A Tudor: inhibitors of human JMJD2A Tudor domain; Potency, µM (doses to about 114 µM), most hits filed as inhibitors; O75164; AlphaScreen JMJD2A-Tudor / H3K4me3 peptide binding; hit rate 4.4% among 390,000; AID 504339; also: nearly all actives have a fitted effect of over 50% in size
BAZ2B block: inhibitors of human BAZ2B bromodomain. AlphaScreen BAZ2B-H3K14Ac peptide displacement. Potency, µM (titrated, usually from 114 µM), actives largely listed as inhibitors. hit rate 4.4% among 360,000; also: nearly all actives have a fitted effect of over 60% in size
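In this displacement format the biotinylated H3(5-23) peptide acetylated at Lys14 serves as ligand at 50 nM, with BAZ2B at 50 nM in PBS pH 7.4 containing 0.01% Tween-20. Donor and acceptor beads are 10 ug/mL final.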
G9a inh: inhibitors of human histone lysine methyltransferase G9a | Q96KQ7 | G9a H3K9 monomethylation, AlphaScreen, 2 h | Potency, µM (doses to about 102 µM), hits mostly inhibitors | hit rate 8.8% among 350,000; also: nearly all actives have a fitted effect of over 75% in size
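Signal arises when biotinylated H3K9 peptide, once monomethylated, bridges streptavidin donor and antibody-captured acceptor beads. Enzyme at 20 nM was preincubated 15 min with test compounds; peptide 500 nM and SAM 20 uM then reacted for 2 h.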
L3MBTL1 block: inhibitors of human L3MBTL1 | Potency, µM (titrated, usually from 57.1 µM), hits mostly inhibitors | Q9Y468 | AlphaScreen L3MBTL1–H3K9me1 peptide binding | AID 485360 | hit rate 0.66% among 230,000; also: nearly all actives have a fitted effect of over 60% in size
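First, the protein-peptide complex forms for 30 min at room temperature (L3MBTL1 50 nM, biotinylated H3K9me1 peptide 75 nM). Next, compounds are pin-transferred and incubated 30 min. Finally, AlphaScreen beads are added and read after 30 min.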
HP1b binding inh: inhibitors of HP1-beta chromodomain binding to methylated histone tails; P83916; AlphaScreen HP1-beta / biotin-H3K9me3 peptide binding; Potency, µM (titrated, usually from 114 µM), hits mostly inhibitors; hit rate 0.56% among 390,000; also: nearly all actives have a fitted effect of over 70% in size
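Compound inhibition of the preformed complex between 50 nM HP1-beta and 50 nM biotinylated H3K9me3 peptide was read by AlphaScreen. Buffer was PBS pH 7.4 with 0.01% Tween-20. Incubations ran 30 min at room temperature, with 10 ug/mL donor/acceptor beads.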
Hits are given with their value; 0 = inactive; ? = inconclusive; - = no result given; [ ] = another dose, or the depositor's remark. In the library only some 11% were active in any assay of this set; here they are far more common. Calls follow the shape of the dose curve; as a rule, active = well fitted inhibition curve with a large enough effect; inconclusive = small, poorly fitted or top-dose-only effect; inactive = no such curve, though single readings can be large or run the other way.

SMILES	JMJD2A Tudor	BAZ2B block	G9a inh	L3MBTL1 block	HP1b binding inh
CCOC(=O)c1cccc(NC(=O)c2cnc(N3CCCCC3)c3ccccc23)c1	0	0	0	-	0
CC1=C/C(=C(/c2ccc(O)c(C)c2)c2ccccc2S(=O)(=O)O)C=CC1=O	0	50µM	0[12.7 µM]	?	?
O=C(N/N=C/c1ccc(N2CCOCC2)s1)c1ccccc1Cl	?	0	?	0	0
CCS(=O)(=O)c1ccccc1C(=O)NC1CCCc2ccccc21 (stereo unspecified)	0	0	40µM	-	0
COc1cccc(C2C(C#N)=C(N)Oc3c2oc(CO)cc3=O)c1OC (stereo unspecified)	18µM	0	?	0	0
CCNC(COC(=O)c1ccc([N+](=O)[O-])cc1)C1CCCCC1 (stereo unspecified)	0	-	-	-	0
CN1CCN(CCC(=O)Nc2ccc(C3CCCC3)cc2)CC1	0	?	32µM	0	0
CC(C)C(=O)NC(=S)/C=C1/N(C)c2ccccc2C1(C)C	40µM	32µM	40µM	0	50µM
O=C(CS(=O)(=O)Cc1ccccc1)Nc1nc2c(s1)CCCC2	0[11.4 µM]	0	0[12.7 µM]	-	0
CN1CCN(S(=O)(=O)c2cccc(C(=O)Oc3cccc(Br)c3)c2)CC1	0	?	?	0	0
CC1CCCN(CCOCCOc2ccc(Cl)cc2Br)C1 (stereo unspecified)	2µM	?	?	0	?
COc1ccc(-c2csc3ncnc(Nc4ccc(OC)c(OC)c4)c23)cc1	?	0	0	-	0
Cc1nn2c(=O)cc(COC(=O)c3ccc(NC(=O)CCc4ccccc4)cc3)nc2s1	?	0	0	-	0
Cc1cc(O)c(C(C)C)cc1N=Cc1ccc([N+](=O)[O-])cc1	44.7µM	-	-	-	50.1µM
Cc1ccc(C)c(OCC(=O)N2CCN(c3ncccn3)CC2)c1	0	0	0[12.7 µM]	0	0
NS(=O)(=O)c1ccc(NNC(=O)c2ccccc2)cc1	0	0	-	-	0
CC(=O)n1c2c(c3ccccc31)OC(N)=C(C#N)C2c1cccc(Cl)c1Cl (stereo unspecified)	0	0	45µM	0	0
COc1cccc(CN2CCC(C(=O)N3CCN(c4ccccc4F)CC3)CC2)c1OC	3.5µM	?	10µM	0	?
Cc1ccccc1C(=O)Nc1cccc(NC(=O)c2ccc(-c3ccc(Br)cc3)o2)c1	0	0	0[2.33 µM]	-	0
O=C(COc1ccc(F)cc1)Nc1nc2c(s1)CCCC2	0	?	0	-	0
Cn1nccc1C(=O)Nc1sc2c(c1C#N)CCCC2	0	0	0	-	0
CCC(=O)Nc1nc(=S)ss1	0	?	8.91µM	-	?
Cc1ccc(N2C(=O)c3ccc(C(=O)O)cc3C2=O)cc1C	0	0	0	-	0
Cc1ccc(-n2c(=O)c3c(C)c(C(=O)N(C)C)sc3n(CC(=O)N(C)c3ccccc3)c2=O)cc1C	0	0	0	-	0
Cc1cc2ccccn2c1C(=O)c1ccccc1Br	0	0	?	-	0
SMILES	JMJD2A Tudor	BAZ2B block	G9a inh	L3MBTL1 block	HP1b binding inh
Cc1cccc(Nc2sc(C(=O)c3ccc(Cl)cc3)c(N)c2C(N)=O)c1	0	?	0	-	0
CC(C)Oc1ccc(C(=O)N(Cc2ccco2)c2ccccn2)cc1	0	0	0	-	0
COc1ccc(Cl)c2sc(N(CCN(C)C)C(=O)CCS(=O)(=O)c3ccc(C)cc3)nc12	0	0	10µM	0	0
Cc1ccc(N=C2NC(=O)/C(=C/C=C/c3ccco3)S2)cc1	35µM	16µM	11µM	?	?
Cc1nc2cnc(N(C)C)nc2n(CCc2ccccc2)c1=O	-	-	0[0.501 µM]	-	-
COc1ccc(Br)cc1-c1nc(C)c(C(C)=O)n1O	0	0	10µM	0[11.4 µM]	0
COc1cccc(CNCc2ccccc2OC)c1	0	0	32µM	0	?
Cc1ccc2[nH]c(=O)c(CN(Cc3nnnn3Cc3ccccc3)C3CCCC3)cc2c1	0	0	8.9µM	0[11.4 µM]	0
CCOc1ccc(OCC)c(NS(=O)(=O)c2cccc3nsnc23)c1	?	50.1µM	?	-	?
CCN(c1ccccc1)S(=O)(=O)c1ccc(N2CCN(c3ccc(O)cc3)CC2)nc1	22µM	-	-	?	50µM
COc1ccc(NC(=O)Cn2cnc3ccc(S(=O)(=O)N4CCC(C)CC4)cc3c2=O)cc1Cl	0	0	0	-	0
COc1ccc2[nH]cc(CCNC(=S)NCCc3ccccc3)c2c1	?	28µM	45µM	0	0
NC(=O)C1CCN(C(=S)c2ccc(-c3ccc(Br)cc3)o2)CC1	0	0	35µM	-	0
COc1cccc(-c2nccc(NCc3ccc(OC)cc3OC)n2)c1	-	-	0[0.501 µM]	-	-
COc1ccc(-c2nnc3sc(CN4C(=O)c5ccccc5C4=O)nn23)cc1	0	0	35.5µM	0	0
COc1ccc(OC)c(NC(=O)C2CCN(S(=O)(=O)c3ccc4c(c3)CCCC(=O)N4)CC2)c1	0	0	0	-	0
O=C(N/N=C/c1sc2ccccc2c1O)c1ccccc1	?	?	?	0	0
COc1ccc(NC(=O)CN(C)C(=O)c2ccc(NS(=O)(=O)c3cccc([N+](=O)[O-])c3)cc2)cc1	0	0	0[12.7 µM]	0	0
Cn1c(Cc2cccc3ccccc23)nnc1SCC(=O)N1CCN(c2ccccc2)CC1	79µM	?	?	0	0
